# Results: PubChem BioAssay AID651919 (Sanford-Burnham Center for Chemical Genomics, 2012)
# Where “and” joins values, the source holds several entries; their conditions need not be identical. Equal values may be shown once.
# Target: C-X-C chemokine receptor type 6 (Homo sapiens) (UniProt O00574)
# Assay: antagonism of CXCR6 versus CXCR5 signaling – cell-based, CHO-K1 PathHunter beta-arrestin, luminescence, set 4, selectivity assay for CXCR6 antagonist project, profiling panel (AID 651919)
# Settings: run 1, at 79 µM (top of the series)
# C-X-C chemokine receptor type 6 (Homo sapiens), sequence (O00574 whole entry, looked up): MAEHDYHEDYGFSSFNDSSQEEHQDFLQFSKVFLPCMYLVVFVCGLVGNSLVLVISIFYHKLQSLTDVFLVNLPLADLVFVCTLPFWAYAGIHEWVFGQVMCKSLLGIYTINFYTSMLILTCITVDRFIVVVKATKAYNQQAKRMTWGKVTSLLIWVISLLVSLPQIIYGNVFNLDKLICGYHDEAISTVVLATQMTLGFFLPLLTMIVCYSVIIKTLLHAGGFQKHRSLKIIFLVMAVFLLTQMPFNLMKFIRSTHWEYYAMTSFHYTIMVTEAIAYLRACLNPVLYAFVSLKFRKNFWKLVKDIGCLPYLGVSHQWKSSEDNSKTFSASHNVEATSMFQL
row,SMILES,inhibition
1,COc1cc(OC)cc(C(=O)NC2CC3CCCC(C2)N3CC(=O)Nc2ccccc2)c1 (centres undefined),12.4%
2,O=C(CN1C2CCCC1CC(NC(=O)c1ccc3c(c1)OCO3)C2)Nc1ccc(Cl)cc1 (centres undefined),3.65%
3,Cc1ccc(NC(=O)CN2C3CCCC2CC(NC(=O)c2ccc4c(c2)OCO4)C3)cc1 (centres undefined),11.9%
4,COc1ccc(NC(=O)CN2C3CCCC2CC(NC(=O)c2cc(OC)c(OC)c(OC)c2)C3)cc1 (centres undefined),66.4%
5,COc1ccc(C(=O)NC2CC3CCCC(C2)N3CC(=O)Nc2ccccc2)cc1OC (centres undefined),33.7%
6,COc1cc(C(=O)NC2CC3CCCC(C2)N3CC(=O)Nc2ccc(F)cc2)cc(OC)c1OC (centres undefined),84.8%
7,COc1cc(C(=O)NC2CC3CCCC(C2)N3CC(=O)Nc2ccc(Cl)cc2)cc(OC)c1OC (centres undefined),88.2%
8,COc1ccc(C(=O)NC2CC3CCCC(C2)N3CC(=O)Nc2ccc(F)cc2)cc1 (centres undefined),-4.57%
9,COc1ccc(NC(=O)CN2C3CCCC2CC(NC(=O)c2cccc(OC)c2)C3)cc1 (centres undefined),0.669%
10,COc1ccc(NC(=O)CN2C3CCCC2CC(NC(=O)c2ccc(OC)cc2)C3)cc1 (centres undefined),-3.32%
11,COc1cc(C(=O)NC2CC3CCCC(C2)N3CC(=O)Nc2ccccc2Cl)cc(OC)c1OC (centres undefined),99.8% and 101%
12,COc1ccc(NC(=O)CN2C3CCCC2CC(NC(=O)c2ccc(OC)c(OC)c2)C3)cc1 (centres undefined),12.2%
13,COc1cccc(C(=O)NC2CC3CCCC(C2)N3CC(=O)Nc2ccc(F)cc2)c1 (centres undefined),-1.02%
14,COc1cccc(C(=O)NC2CC3CCCC(C2)N3CC(=O)Nc2ccccc2)c1 (centres undefined),16.6%
15,O=C(CN1C2CCCC1CC(NC(=O)c1ccccc1)C2)Nc1ccccc1 (centres undefined),10.1%
16,COc1ccc(CN2C3CCCC2CC(NC(=O)c2cc(OC)c(OC)c(OC)c2)C3)cc1 (centres undefined),57.9%
17,COc1cccc(C(=O)NC2CC3CCCC(C2)N3CC(=O)Nc2ccc(Cl)cc2)c1 (centres undefined),1.72%

row,SMILES,inhibition
1,COc1ccc(C(=O)NC2CC3CCCC(C2)N3CC(=O)Nc2ccc(F)cc2)cc1OC (centres undefined),15%
2,COc1cc(OC)cc(C(=O)NC2CC3CCCC(C2)N3CC(=O)Nc2ccc(F)cc2)c1 (centres undefined),7.92%
3,COc1ccc(C(=O)NC2CC3CCCC(C2)N3CC(=O)Nc2ccc(Cl)cc2)cc1OC (centres undefined),9.09%
4,COc1cc(OC)cc(C(=O)NC2CC3CCCC(C2)N3CC(=O)Nc2ccc(Cl)cc2)c1 (centres undefined),5.14%
5,COc1cc(C(=O)NC2CC3CCCC(C2)N3CC(=O)Nc2ccccc2)cc(OC)c1OC (centres undefined),96.3% and 90.5%
6,COc1cccc(C(=O)NC2CC3CCCC(C2)N3CC(=O)Nc2ccc(C)cc2)c1 (centres undefined),16.6%
7,COc1ccc(C(=O)NC2CC3CCCC(C2)N3CC(=O)Nc2ccc(C)cc2)cc1 (centres undefined),13.2%
8,COc1cc(C(=O)NC2CC3CCCC(C2)N3CC(=O)Nc2ccc(C)cc2)cc(OC)c1OC (centres undefined),79%
9,COc1ccc(NC(=O)CN2C3CCCC2CC(NC(=O)c2cc(OC)cc(OC)c2)C3)cc1 (centres undefined),11.5%
10,O=C(CN1C2CCCC1CC(NC(=O)c1ccc3c(c1)OCO3)C2)Nc1ccccc1 (centres undefined),12.3%
11,COc1ccccc1NC(=O)CN1C2CCCC1CC(NC(=O)c1cc(OC)c(OC)c(OC)c1)C2 (centres undefined),97.4%
12,COc1ccc(NC(=O)CN2C3CCCC2CC(NC(=O)c2ccc4c(c2)OCO4)C3)cc1 (centres undefined),-0.217%
13,COc1cc(OC)cc(C(=O)NC2CC3CCCC(C2)N3CC(=O)Nc2ccc(C)cc2)c1 (centres undefined),10.9%
14,COc1ccc(C(=O)NC2CC3CCCC(C2)N3CC(=O)Nc2ccc(C)cc2)cc1OC (centres undefined),23.5%
15,COc1ccc(C(=O)NC2CC3CCCC(C2)N3CC(=O)Nc2ccc(Cl)cc2)cc1 (centres undefined),-4.29%
16,COc1ccc(C(=O)NC2CC3CCCC(C2)N3CC(=O)Nc2ccccc2)cc1 (centres undefined),0.75%
17,O=C(CN1C2CCCC1CC(NC(=O)c1ccc3c(c1)OCO3)C2)Nc1ccc(F)cc1 (centres undefined),-0.62%
